# Compound activity deposited in PubChem BioAssay by National Center for Advancing Translational Sciences (NCATS).
# The list is not random: actives were taken first. Their share in the collection is about 5.6%.
# CtBP-E1A inh: qHTS Assay for Inhibitors of the CtBP/E1A Interaction; CtBP / adenovirus E1A interaction (AlphaScreen); AlphaScreen GST-E1A/His-CtBP binding, 1536-well; stronger effect = lower value; activity change, % (no concentration beside the values); 340,000 tested, 0.49% active; AID 651724, 2012; in the data active = activity change below about -65%; inconclusive = mostly about -30% to -63%
#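 Protein mix (5X: 125 nM each GST-E1A, His-CtBP) was incubated with pinned compound 2 h at 37 deg C in dark, in 50 mM Tris pH 8.0 buffer with 300 mM NaCl. Glutathione donor and nickel acceptor beads followed; AlphaScreen signal read after 1 h.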
# Gal4-VP16 FLuc: VP16 counterscreen qHTS for inhibitors of ROR gamma transcriptional activity; AID 2546, 2010; Potency, µM (top dose mostly 53.6 µM), inactives show at the highest dose activity, negative = inhibition, most hits filed as inhibitors; 310,000 tested, 3.5% active; Drosophila S2 Gal4-VP16 UAS-luciferase, luminescence, 20 h;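 note: Gal4-VP16 expression switched on by copper sulfate through the metallothionein promoter; potency is the fitted concentration of half-maximal effect; nearly all actives have a fitted effect of over 50% in size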
# Six1-Eya2 inh: qHTS Assay for Inhibitors of the Six1/Eya2 Interaction | Homeobox protein SIX1 (Homo sapiens) + Protein phosphatase EYA2 (Homo sapiens), … | AlphaScreen GST-Six1/His-Eya2 binding, biochemical; stronger effect = lower value | activity change, % (test concentration not listed) | 360,000 tested, 0.56% active | AID 651725, 2012; in the data active = activity change below about -65%; inconclusive = mostly about -30% to -63%
#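 AlphaScreen luminescence read after one hour at 37 °C in darkness. Pin-transferred compounds met GST-Six1 and His-Eya2 protein (5X stock 250 nM/500 nM) plus glutathione donor and Ni-chelate acceptor beads (5X, 50 ug/mL).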
# PKM2 act: qHTS Assay for Activators of Human Muscle isoform 2 Pyruvate Kinase. Pyruvate kinase PKM (Homo sapiens), P14618. 260,000 tested, 0.34% active. AID 1631, 2009. purified PKM2, Kinase-Glo ATP luminescence, activation; response scale: 0% is enzyme alone, no compound. Potency, µM (titrated, usually from 57.5 µM), without a hit: at the top dose activation, actives largely listed as activators; note: potency is the fitted concentration of half-maximal effect; nearly all actives have a fitted effect of over 55% in size
#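 Purified hPK-M2 (>95% pure) converted ADP (0.1 mM final) to ATP with 0.5 mM PEP in 50 mM imidazole pH7.2, KCl, MgCl2, Tween 20, BSA; 1 h at room temperature. ATP detected by Kinase-Glo luminescence.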
# RORgamma inh: qHTS for inhibitors of ROR gamma transcriptional activity; Nuclear receptor ROR-gamma (Mus musculus), P51450; Drosophila S2 Gal4-RORgamma UAS-luciferase reporter, 20 h; Potency, µM (highest dose often 53.6 µM), without a hit: at the top dose activity change, negative = inhibition, most hits filed as inhibitors; 310,000 tested, 5.4% active; note: potency is the fitted concentration of half-maximal effect; nearly all actives have a fitted effect of over 60% in size
# Target sequence (P51450 whole entry, looked up, the tested form may be a part): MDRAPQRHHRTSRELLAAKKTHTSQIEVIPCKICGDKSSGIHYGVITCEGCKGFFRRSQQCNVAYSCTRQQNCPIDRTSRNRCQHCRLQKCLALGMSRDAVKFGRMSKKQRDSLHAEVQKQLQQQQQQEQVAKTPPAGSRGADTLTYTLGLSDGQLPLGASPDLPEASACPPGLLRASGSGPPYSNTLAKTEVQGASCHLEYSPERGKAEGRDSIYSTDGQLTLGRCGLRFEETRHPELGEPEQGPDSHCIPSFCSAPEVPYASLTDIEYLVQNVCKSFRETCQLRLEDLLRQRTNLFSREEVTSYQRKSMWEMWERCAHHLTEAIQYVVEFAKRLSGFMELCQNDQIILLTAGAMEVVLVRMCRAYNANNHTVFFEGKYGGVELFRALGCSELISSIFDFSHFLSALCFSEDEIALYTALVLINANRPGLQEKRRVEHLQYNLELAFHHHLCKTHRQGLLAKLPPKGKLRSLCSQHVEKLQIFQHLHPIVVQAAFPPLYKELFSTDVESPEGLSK
#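 A Gal4/UAS one-hybrid system in insect cells: metallothionein-promoter Gal4–ROR gamma fusion plus Photinus luciferase reporter. Copper sulfate 700 uM final, 20 hr ambient incubation, luminescent detection after 10 min with reagent.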
# Active calls of the source: *; ? = inconclusive; / = no result shown; ! = a repeat was not active; [ ] = remark or other dose. Unless noted, calls come from the whole dose curve; as a rule, active = well fitted curve in the direction sought with a large enough effect; inconclusive = small, poorly fitted or top-dose-only effect, or another doubt; inactive = no such curve, though single readings can be large; an effect the other way counts as inactive or inconclusive. % is set by controls: 0 for no effect and ±100 for the full control effect.
SMILES,CtBP-E1A inh,Gal4-VP16 FLuc,Six1-Eya2 inh,PKM2 act,RORgamma inh
c1ccc(Cn2nnc3c(N4CCCC4)ncnc32)cc1,-12.4,-2.9%,-2.6,15.8µM*,2.2%
CC1CC(C)CN(CC(=O)N2CCOCC2)C1 (stereo unspecified),/,0.5%,9.9,9.7%,-1.2%
O=C(NCCNC(=O)c1ccc(-c2ccc(Cl)c(Cl)c2)o1)c1cnccn1,-10.3,-2.5%,-10.6,/,0.5%
COc1cc(NC(=S)Nc2ccc3c(c2)OCCO3)cc(OC)c1OC,0.4,23.6%,-18.7,2.0%,-22.4%
CN1CCN(C(=S)NC(=O)c2ccc(-c3ccccc3)cc2)CC1,8.0,0.562µM*,-2.1,0.0%,0.0891µM*
CCN1CCN(CCCN(Cc2cccs2)C(=S)Nc2ccccc2C)CC1,5.8,10.3%,-3.5,1.3%,16.3%
COc1ccc(-c2nn(-c3ccccc3)cc2C(=O)OCC(=O)c2ccc(C)c([N+](=O)[O-])c2)cc1,/,17.8µM*,-7.3,-0.9%,?
CNCCCC12CCC(c3ccccc31)c1ccccc12,-6.8,?,-2.7,3.6%,10µM*!
Cc1ccc2c(c1)Cc1nc3ccccc3nc1-2,-3.2,14.1µM*,-8.0,-47.4%,10µM*
COc1cccc(OCCn2cc(/C=N/NC(=O)c3ccncc3)c3ccccc32)c1,-8.6,10µM*,-14.3,-4.1%,?
COc1cc2c(cc1OC)-c1cc(NC3CCCCC3)nc(=O)n1CC2,-66.0*,1.9%,-65.0*,0.2%,-31.1%
COc1ccc(N(C)S(=O)(=O)c2cccc(C(=O)Nc3nc4ccccc4[nH]3)c2)cc1,-20.1,11.2µM*,?,6.5%,3.98µM*
CCCCSCc1nc2ccccn2c1Br,1.8,-5.3%,3.8,3.1%,11.2µM*
O=C(O)c1ccccc1C(=O)Nc1ccc(S(=O)(=O)NC2CCCCC2)cc1,1.4,-10.2%,5.8,-3.5%,30.9%
CCOc1cc(-c2noc(N)c2C#N)cc(OCC)c1OCC,-3.7,?,-2.2,-0.5%,11.2µM*
CC(C)(C)OC(=O)C[C@H]1C/C=C\C[C@H](CC(=O)N(CCO)Cc2ccccc2)C(=O)N[C@H](C(C)(C)C)COC1=O,3.0,/,-5.6,/,/
O=C(CCn1[nH]c(=O)c2ccccc2c1=O)OC1CCCCC1,55.8,22.4µM*,0.0,-0.9%,?
Cc1ccc2c(NC(=S)NC(=O)c3ccccc3)cccc2n1,-23.1,?,-10.4,-2.8%,15.8µM*
Cn1c(NC(=O)c2ccccc2NC(=O)C(C)(C)C)nc2ccccc21,13.4,11.2µM*,-5.8,10.9%,10µM*
CCCCNC(=S)NNC(=O)c1cccnc1,3.4,11.2µM*,-1.5,-0.6%,?
CCN1C(=O)/C(=C2\SC(=S)N(CC3CCCO3)C2=O)c2ccccc21 (stereo unspecified),/,6.2%,/,-3.0%,-4.2%
N#Cc1c(-c2ccco2)cc(-c2ccccn2)nc1N,?,11.2µM*,?,12.3%,10µM*
CCC/C(=N/NC(=O)c1cccc(Cl)c1)c1ccccc1,1.8,?,0.9,-17.5%,12.6µM*
COc1ccc(C(=O)NC(=S)Nc2nc(-c3ccc(OC)c(Br)c3)cs2)cc1Br,5.7,-18.1%,7.0,/,-28.1%
CC(C)(C)NC(=O)c1cccc(NC(=O)c2ccc(NC(=O)c3ccco3)cc2)c1,-16.0,-21.9%,-79.4*,13.2%,7.1%
SMILES,CtBP-E1A inh,Gal4-VP16 FLuc,Six1-Eya2 inh,PKM2 act,RORgamma inh
Cc1nn(C)c(Cl)c1NC(=O)OCc1ccc(F)cc1,-4.5,1.78µM*,1.8,10.0%,?
O=C(CCn1ccnc1)Nc1cc(Cl)ccc1O,3.0,7.9%,?,/,-6.5%
CC1(C)Cc2[nH]c(=S)c(C#N)cc2CO1,-3.3,?,-1.5,-3.3%,20µM*
Cn1c(SCC(=O)N/N=C/c2ccco2)nc2ccccc21,7.3,-4.9%,-1.0,8.2%,6.3%
N/C(=N/O)c1nc(N2CCCCC2)nc(N2CCCCC2)n1,-3.4,?,-2.2,-16.2%,8.91µM*
COc1ccc(C(=O)N/N=C(\C)c2ccccn2)cc1OC,-93.2*,0.562µM*,-89.3*,0.2%,0.355µM*
Cc1ccc(C(=O)Nc2ccc(C(=O)N3CCCCC3)cc2)cc1,/,-5.8%,5.0,4.8%,14.6%
Cc1ccc(C(=O)N/N=C\C=C\c2ccccc2[N+](=O)[O-])cn1,-21.9,?,-1.6,-4.1%,21.3%
Cc1cccc(N2CCN(C(=O)COc3cccc4c3OC(C)(C)C4)CC2)c1C,-0.1,3.16µM*,-5.8,-16.7%,?
Nc1ccccc1C(=O)C[C@H](N)C(=O)O,4.4,/,-2.9,/,/
NC(=S)NC(=O)c1ccccc1,0.2,-1.1%,5.3,4.4%,-25.0%
Cc1onc(-c2c(F)cccc2Cl)c1C(=O)Nc1nnc(C(F)(F)F)s1,-21.4,?,-12.2,-0.2%,?
O=C(Nc1ccccc1N1CCCC1)c1cccc(F)c1,-1.4,/,-4.3,6.9%,/
COc1ccc(C(O)c2nc(-c3cccc(C(=O)O)c3)cs2)cc1 (stereo unspecified),-1.1,/,6.8,/,/
O=C(O)c1cc(/C=C/c2ccc(N3CCOCC3)cc2)nc2ccccc12,4.7,5.01µM*,-3.5,-41.5%,6.31µM*
CCNC(=S)N/N=C/c1cccc(OCc2c(F)cccc2Cl)c1,-18.1,0.708µM*,-5.8,-19.0%,0.708µM*
CC1=C(C(=O)OCc2ccccc2)C(c2ccccc2Cl)NC(=O)N1CCCCCC(=O)O (stereo unspecified),-1.5,-10.0%,0.4,5.9%,1.78µM*
COc1cc(Cl)c(C)cc1NC(=O)CC1SC(N2CCOCC2)=NC1=O (stereo unspecified),1.3,/,2.2,/,/
COc1cccc(N(C(=O)CCl)C(C(=O)NCCc2ccccc2)c2cccs2)c1 (stereo unspecified),5.6,-17.6%,-0.8,-0.8%,12.6µM*
COc1ccccc1N=NNc1ccccc1OC,-15.3,/,?,/,/
CC1CCCN(C(=O)COC(=O)C2CCN(S(=O)(=O)c3ccc4c(c3)OCCO4)CC2)C1 (stereo unspecified),0.0,/,3.1,/,/
CCOC(=O)c1cnc2ccc(OCC)cc2c1N(C)Cc1ccccc1,10.0,?,-6.4,1.5%,14.1µM*
O=C(CNC(=O)c1ccc(Br)cc1)c1ccccc1,8.3,-28.8%,5.9,-2.2%,12.6µM*
CCCCNc1nccnc1-c1cccc(C=O)c1,-2.0,/,2.4,/,/
Cc1nc(C(F)(F)F)ccc1C(=O)N1CCC1(C)C(=O)NS(C)(=O)=O (stereo unspecified),3.3,/,6.3,/,/
Cc1ccc(-n2c3c(cc(C(=O)O)c2=O)C(=O)CC(C)(C)C3)cc1,-1.0,-11.1%,13.6,-1.2%,1.4%
Cc1cc2n(n1)SC(Nc1cccc3ccccc13)N2 (stereo unspecified),-5.0,4.47µM*,-5.4,-4.4%,2µM*
CCCCOC(=O)CCn1[nH]c(=O)c2ccccc2c1=O,5.0,?,2.6,-0.6%,26.6%
Cc1ccc2c(CC(=O)NC3=NCCS3)coc2c1,-0.2,?,-3.1,-0.3%,?
Cc1ccc(NC(=S)Nc2cccnc2)c(S(=O)(=O)N2CCCCC2)c1,-6.0,15.8µM*,-7.6,-17.4%,?
